According to PubChem BioAssay (Tox21):
Results filed as inconclusive are left out. A call without a number means that no potency is given here. Values without a mark were called inactive. Active and inactive are the calls of the source. Calls follow the shape of the dose curve; as a rule, active = well fitted curve in the direction sought with a large enough effect in the repeat runs; inconclusive = weak or mixed curves; inactive = no such curve, though single readings can be large; an effect the other way counts as inactive or inconclusive.

Columns and labels:
[1] = qHTS assay to identify small molecule agonists of the RXR signaling pathway - cell viability counter screen (AID 1159529); also: nearly all actives have a fitted effect of over 50% in size; also: potency is read from the fitted curve at half-maximal effect;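 as to activity change, negative = cytotoxicity: HEK 293T cells carrying an RXR-alpha UAS beta-lactamase reporter; series mostly up to about 77 µM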
Summary of the method: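 Tox21 10K compounds were tested for cytotoxicity against GeneBLAzer RXR-alpha HEK 293T cells grown in 2% charcoal-stripped FBS. Exposure lasted 16 hr at 37 C, 5% CO2; viability read by CellTiter-Glo luminescence.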

[2] = qHTS assay to identify small molecule antagonists of the retinoid acid receptor (RAR) signaling pathway - cell viability counter screen (AID 1159551); also: nearly all actives have a fitted effect of over 35% in size
Summary of the method: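 C3RL4 cells were seeded overnight at 37 C, then treated with compounds plus 1 uM (final) retinol for 6 h at 37 C. Viability was read as ATP by CellTiter-Glo luminescence after 30 min at room temperature.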

[3] = qHTS assay to identify small molecule antagonists of the retinoic acid receptor (RAR) signaling pathway (AID 1159552; also: nearly all actives have a fitted effect of over 50% in size)
Summary of the method: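 Overnight-plated C3RL4 reporter cells get compound, then retinol to 1 uM final; plates sit 6 hr at 37 C, 5% CO2. A luciferase reagent is added and light output recorded after 30 min at room temperature.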

[4] = qHTS assay to identify small molecule agonists of the retinoic acid receptor (RAR) signaling pathway (AID 1159553); also: potency is read from the fitted curve at half-maximal effect
Summary of the method: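 C3RL4 cells carrying a RARE luciferase reporter were plated overnight at 37 C, then exposed to compounds in DMSO for 6 hr at 37 C and 5% CO2. Luminescence was read 30 min after luciferase reagent addition at room temperature.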

[5] = qHTS assay to identify small molecule antagonists of the estrogen related receptor (ERR) signaling pathway from Tox21 library - cell viability counter screen (AID 1224834); also: nearly all actives have a fitted effect of over 30% in size
Summary of the method: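 ERR reporter cells were plated 6 h before compound addition, then exposed to test compounds in DMSO for 17.5 h at 37 C. Viability was read as CellTiter-Fluor fluorescence after a 30-minute incubation at 37 C.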

[6] = qHTS assay to identify small molecule antagonists of the estrogen related receptor signaling pathway with the pleiotropic PPARgamma coactivator (PGC) cell viability counter screen (AID 1224822; also: series mostly up to about 46 µM)
Summary of the method: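 PGC/ERR cells were seeded at 2,000 cells/well, rested 6 h at 37 C/5% CO2, then given compounds in DMSO by pin tool and incubated 17.5 h at 37 C. Viability came from CellTiter-Fluor fluorescence after 30 min.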

CCOC(=O)c1ccc(NC(=O)CN2CCCCC2)cc1
Potency [1]: inactive
Potency [2]: inactive
Potency [3]: inactive
Potency [4]: 21.1 µM (active)

CCc1ccc(C)cc1
Potency [1]: inactive
Potency [2]: inactive
Potency [3]: inactive
Potency [4]: inactive
Potency [5]: inactive

CCN(CC)C(=O)N1CCN(C)CC1
Potency [1]: inactive
Potency [2]: inactive
Potency [3]: inactive
Potency [4]: inactive

CCSC(=O)N(CC)CC
Potency [1]: inactive
Potency [2]: inactive

CCN(CC)CCOc1ccccc1C(=O)CCc1ccccc1
Potency [1]: 9.52 µM (active)
Potency [2]: inactive
Potency [3]: inactive
Potency [4]: inactive

CC1CCC(C(C)CS)CC1S (configuration not stated)
Potency [1]: inactive
Potency [2]: inactive
Potency [3]: inactive
Potency [4]: inactive
Potency [5]: inactive

COC1CCC=CO1 (configuration not stated)
Potency [1]: inactive
Potency [2]: inactive
Potency [3]: inactive
Potency [4]: inactive
Potency [5]: inactive

O=c1[nH]c2cc(C(F)(F)F)c(N3CCOCC3)cc2n(CP(=O)(O)O)c1=O
Potency [1]: inactive
Potency [2]: inactive
Potency [3]: inactive
Potency [4]: inactive

Cc1ccc2c(c1[N+](=O)[O-])C(=O)c1ccccc1C2=O
Potency [1]: inactive
Potency [2]: inactive
Potency [3]: inactive

O=C1CC[C@@H](C(=O)O)N1
Potency [1]: inactive
Potency [2]: inactive
Potency [3]: inactive
Potency [4]: inactive
Potency [5]: inactive

O=C(O)/C=C/c1ccc(O)c(O)c1
Potency [1]: inactive
Potency [2]: inactive
Potency [3]: inactive
Potency [4]: inactive
outcome [6]: inactive

C=CCOC(=O)COCCC(C)C
Potency [1]: inactive
Potency [2]: inactive
Potency [3]: inactive
Potency [4]: inactive

O=C1OC[C@H](Cc2cccc(O)c2)[C@H]1Cc1cccc(O)c1
Potency [1]: inactive
Potency [2]: inactive
Potency [3]: inactive
Potency [4]: inactive

CC(=O)OCCC1CCCCC1
Potency [1]: inactive
Potency [2]: inactive
Potency [3]: inactive
Potency [4]: inactive

CCCCCCCCCCCCCCN(C)C
activity change, negative = cytotoxicity [1]: 0.892% [at 15.8 µM]
activity change, negative = cytotoxicity [2]: 0.962% [at 19 µM]
activity, negative = inhibition [3]: -4.35% [at 19 µM]
Potency [4]: inactive
